Measured values as given in PubChem BioAssay (NCATS).
Records with an inconclusive call do not appear. Active and inactive are the calls of the source. The call rests on the fitted dose curve; in most records, active means well fitted cell-killing curve with a large enough effect; inconclusive means small, poorly fitted or top-dose-only effect, or effect the other way; inactive means flat fitted curve, though single readings scatter.

Legend:
Assay in all cases: Primary qHTS to identify gynecologic anti-cancer compounds using libraries of approved drugs and bioactive compounds (AID 1345084); further: nearly all actives have a fitted effect of over 55% in size
[1] = tested on: C33A; settings: Gynecologic cancer cell panel viability, ATPlite luminescence, 48 h; series mostly up to 57.5 µM
Procedure, shortened: (§1)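 Measured: luminescence after ATPlite addition (15 min, RT). Exposure: 48 h, 37 C, 5% CO2.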

[2] = tested on: CAOV3; settings: Gynecologic cancer cell panel viability, ATPlite luminescence, 48 h; series mostly up to 57.5 µM
Procedure, shortened: as §1

[3] = tested on: CASKI; settings: Gynecologic cancer cell panel viability, ATPlite luminescence, 48 h; series mostly up to 57.5 µM
Procedure, shortened: as §1

[4] = tested on: Es-2; settings: Gynecologic cancer cell panel viability, ATPlite luminescence, 48 h; series mostly up to 57.5 µM
Procedure, shortened: as §1

[5] = tested on: HeLa; settings: Gynecologic cancer cell panel viability, ATPlite luminescence, 48 h; series mostly up to 57.5 µM
Procedure, shortened: as §1

[6] = tested on: Hek293T; settings: Gynecologic cancer cell panel viability, ATPlite luminescence, 48 h, control line for the selectivity index; series mostly up to 57.5 µM
Procedure, shortened: as §1

[7] = tested on: JEG-3; settings: Gynecologic cancer cell panel viability, ATPlite luminescence, 48 h; series mostly up to 57.5 µM
Procedure, shortened: as §1

[8] = tested on: OV90; settings: Gynecologic cancer cell panel viability, ATPlite luminescence, 48 h; series mostly up to 57.5 µM
Procedure, shortened: as §1

[9] = tested on: PA-1; settings: Gynecologic cancer cell panel viability, ATPlite luminescence, 48 h; series mostly up to 57.5 µM
Procedure, shortened: as §1

[10] = tested on: SKOV3; settings: Gynecologic cancer cell panel viability, ATPlite luminescence, 48 h; series mostly up to 57.5 µM
Procedure, shortened: as §1

[11] = tested on: Tov-21-G; settings: Gynecologic cancer cell panel viability, ATPlite luminescence, 48 h; series mostly up to 57.5 µM
Procedure, shortened: as §1

[12] = tested on: Tov112D; settings: Gynecologic cancer cell panel viability, ATPlite luminescence, 48 h; series mostly up to 57.5 µM
Procedure, shortened: as §1
On the % scale 0 is the no-effect control and ±100 the full control effect.

COC(=O)CC1(O)C(=O)Nc2ccccc21 (centres undefined)
inactive: Potency [1] | Potency [2] | Potency [3] | Potency [4] | Potency [5] | Potency [6] | Potency [7] | Potency [8] | Potency [9] | Potency [10] | Potency [11] | Potency [12]

CCC(C)/C=C(C)/C=C/C1=CC2=C(Cl)C(=O)C(C)(OC(C)=O)C(=O)C2=CN1C1CCCCN(C(CCC(N)=O)C(=O)O)C1=O (centres undefined)
inactive: Potency [1] | Potency [2] | Potency [3] | Potency [4] | Potency [5] | Potency [6] | Potency [7] | Potency [8] | Potency [9] | Potency [10] | Potency [11] | Potency [12]

COCCN(C)Cc1ccc2nc3sc(C(=O)N(C)C4CCCCC4)cn3c2c1
inactive: Potency [1] | Potency [2] | Potency [3] | Potency [4] | Potency [5] | Potency [6] | Potency [7] | Potency [8] | Potency [9] | Potency [10] | Potency [11] | Potency [12]

CC(NCc1ccc(OCc2cccc(F)c2)cc1)C(N)=O (centres undefined)
inactive: Potency [1] | Potency [2] | Potency [3] | Potency [4] | Potency [5] | Potency [6] | Potency [7] | Potency [8] | Potency [9] | Potency [10] | Potency [11] | Potency [12]

C[C@@H]1O[C@@H](O[C@H]2[C@H](O)[C@@H](C(=O)O)O[C@@H](O[C@H]3CC[C@@]4(C)C(CC[C@]5(C)C4CC=C4C6CC(C)(C)CC[C@]6(C(=O)O)CC[C@]45C)C3(C)C)[C@@H]2O[C@@H]2O[C@H](CO)[C@@H](O)[C@H](O)[C@H]2O)[C@H](O)[C@H](O)[C@H]1O (some centres undefined)
inactive: activity change, negative = cytotoxicity [1] 0.0448% [at 11.6 µM] | activity change, negative = cytotoxicity [2] 1.71% [at 11.6 µM] | activity change, negative = cytotoxicity [3] -2.17% [at 11.6 µM] | activity change, negative = cytotoxicity [4] 0.67% [at 11.6 µM] | activity change, negative = cytotoxicity [5] 6.77% [at 11.6 µM] | activity change, negative = cytotoxicity [6] -9.05% [at 11.6 µM] | activity change, negative = cytotoxicity [7] -1.5% [at 11.6 µM] | activity change, negative = cytotoxicity [8] -2.55% [at 11.6 µM] | activity change, negative = cytotoxicity [9] -11.5% [at 11.6 µM] | activity change, negative = cytotoxicity [10] -1.84% [at 11.6 µM] | activity change, negative = cytotoxicity [11] 0.088% [at 11.6 µM] | activity change, negative = cytotoxicity [12] 0.16% [at 11.6 µM]

C=CC1(C)C=C2C(O)CC3C(C)(C(=O)O)CCCC3(C)C2CC1 (centres undefined)
inactive: Potency [1] | Potency [2] | Potency [3] | Potency [4] | Potency [5] | Potency [6] | Potency [7] | Potency [8] | Potency [9] | Potency [10] | Potency [11] | Potency [12]

O=c1c2ccccc2nc2n1CCC2O (centres undefined)
inactive: Potency [1] | Potency [2] | Potency [3] | Potency [4] | Potency [5] | Potency [6] | Potency [7] | Potency [8] | Potency [9] | Potency [10] | Potency [11] | Potency [12]

C[C@@H]1O[C@@H](O[C@H]2[C@H](O[C@H]3[C@H](O[C@H]4CC[C@@]5(CO)C(CC[C@]6(C)C5CC=C5C7CC(C)(C)C[C@@H](O)[C@]7(C)CC[C@]56C)C4(C)C)O[C@H](C(=O)O)[C@@H](O)[C@@H]3O)OC[C@@H](O)[C@@H]2O)[C@H](O)[C@H](O)[C@H]1O (some centres undefined)
inactive: activity change, negative = cytotoxicity [1] -1.54% [at 11.6 µM] | activity change, negative = cytotoxicity [2] 7.01% [at 11.6 µM] | activity change, negative = cytotoxicity [3] 6.9% [at 11.6 µM] | activity change, negative = cytotoxicity [4] -4.17% [at 11.6 µM] | activity change, negative = cytotoxicity [5] -12.2% [at 11.6 µM] | activity change, negative = cytotoxicity [6] -3.07% [at 11.6 µM] | activity change, negative = cytotoxicity [7] -1.11% [at 11.6 µM] | activity change, negative = cytotoxicity [8] -1.83% [at 11.6 µM] | activity change, negative = cytotoxicity [9] 6.18% [at 11.6 µM] | activity change, negative = cytotoxicity [10] 0.621% [at 11.6 µM] | activity change, negative = cytotoxicity [11] 0.307% [at 11.6 µM] | activity change, negative = cytotoxicity [12] -0.127% [at 11.6 µM]

O=C(O[C@@H]1O[C@H](CO)[C@@H](O)[C@H](O)[C@H]1O)c1c(O)cc(O)cc1/C=C/c1ccccc1
inactive: Potency [1] | Potency [2] | Potency [3] | Potency [4] | Potency [5] | Potency [6] | Potency [7] | Potency [8] | Potency [9] | Potency [10] | Potency [11] | Potency [12]

N#CC1C(=O)Nc2scc(-c3ccc(-c4ccccc4O)cc3)c2C1=O (centres undefined)
inactive: Potency [1] | Potency [2] | Potency [3] | Potency [4] | Potency [5] | Potency [6] | Potency [7] | Potency [8] | Potency [9] | Potency [10] | Potency [11] | Potency [12]

CNC(=O)COC(=O)NCCC1CCN(c2cccc(C)n2)CC1
inactive: Potency [1] | Potency [2] | Potency [3] | Potency [4] | Potency [5] | Potency [6] | Potency [7] | Potency [8] | Potency [9] | Potency [10] | Potency [11] | Potency [12]

CC(/C=C/C1(O)C2(C)COC1(C)CC(=O)C2)O[C@@H]1O[C@H](CO)[C@@H](O)[C@H](O)[C@H]1O (some centres undefined)
inactive: Potency [1] | Potency [2] | Potency [3] | Potency [4] | Potency [5] | Potency [6] | Potency [7] | Potency [8] | Potency [9] | Potency [10] | Potency [11] | Potency [12]
